The values that follow come from publication PMC10668032, “Altered binding affinity of SIX1-Q177R correlates with enhanced WNT5A and WNT pathway effector expression in Wilms tumor”.

The full ranking holds about 33,000 sequences; the median of “e-score” is about -0.05, and the highest 2% start at about 0.38. Only a selection was taken, and the highest values are over-represented in it overall.

This assay concerns the target T1, SIX1-Q177R homeodomain (human, UniProt Q15475 108-198, Q177R).
T1 sequence: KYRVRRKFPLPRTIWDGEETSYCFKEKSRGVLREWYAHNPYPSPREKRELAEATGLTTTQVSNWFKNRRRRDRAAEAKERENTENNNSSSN
The assay is described as follows: universal protein binding microarray; Universal all-10-mer PBM (8x60K, AMADID 030236), 300 nM GST-tagged protein, Alexa Fluor 488 anti-GST; buffer, salt, pH and temperature not stated (as in Berger); high values mean tight binding. To be noted: protein: ivt; tags: N-terminal GST; dsDNA, one strand shown. A digest of the protocol: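 Homeodomains carrying a GST tag were produced by in vitro transcription/translation, then quantified by anti-GST western blot against a recombinant GST standard curve. Duplicate applications at 300 nM final concentration were made to universal 'all 10-mer' protein binding microarrays in 8×60K format. The Universal PBM Analysis Suite was used to express binding as 8-mer E-scores.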
On to CGATAACA, for which the binding signal stood at 0.232 ± 0.018 E-score.
Then GGGTTCAC, with 0.184 ± 0.0552 E-score; and TGTCTAAA, with 0.199 ± 0.0261 E-score; and CCGGGTTC, with 0.22 ± 0.0235 E-score.
Then GGACACCA, with 0.4831 ± 0.00245 E-score.
For CGGACACC the value was 0.48 ± 0.00522 E-score; for CACCACAG, 0.322 ± 0.0259 E-score; for ACGTAATC, 0.186 ± 0.0139 E-score.
Take ACACCGGC: the binding signal is 0.481 ± 0.00281 E-score.
For ATCAACAC the value was 0.3939 ± 0.00328 E-score; for GAGTGCTA, 0.152 ± 0.00664 E-score; for CTCGACAC, 0.419 ± 0.0214 E-score.
Then GTACACCA, with 0.4849 ± 0.00112 E-score; and CACAGTGG, with 0.16 ± 0.0343 E-score; and GATACACA, with 0.191 ± 0.024 E-score.
Then AGTGTTCG, with 0.369 ± 0.0134 E-score; and CACACTCA, with 0.21 ± 0.0192 E-score.
TCCCGACA: the binding signal worked out at 0.155 ± 0.0127 E-score.
As for TGGTGCAA, the binding signal was determined as 0.169 ± 0.0456 E-score.
Then GGATACAC, with 0.424 ± 0.00693 E-score.
For GGGCACAC the value was 0.284 ± 0.0218 E-score; for GTATCAAC, 0.256 ± 0.0174 E-score.
For AGTGTAAA the value was 0.402 ± 0.0464 E-score; for ACCGCACA, 0.232 ± 0.00335 E-score; for CAGCACCA, 0.182 ± 0.0218 E-score.
As for ACTCCTCT, the binding signal worked out at 0.174 ± 0.0278 E-score.
For CACACGCA the value was 0.32 ± 0.022 E-score.
In the case of GAGTTAAC, the binding signal stood at 0.171 ± 0.00701 E-score.
Then GAAGACAC, with 0.38 ± 0.00523 E-score; and ACTCCGAT, with 0.182 ± 0.0265 E-score.
Then CGGGATCC, with 0.209 ± 0.0344 E-score; and CCCCGCTA, with 0.199 ± 0.0313 E-score; and CTCACACC, with 0.393 ± 0.0106 E-score.
Then GGATACCC, with 0.403 ± 0.00919 E-score; and ACCACGTC, with 0.182 ± 0.0198 E-score.
For CACCCTAA, the binding signal was 0.3263 ± 0.00228 E-score.
Then CCTAACAC, with 0.404 ± 0.00657 E-score.
Turning to GGAGGACA, the binding signal was 0.246 ± 0.019 E-score.
For CGACTAAC the value was 0.192 ± 0.0385 E-score.
For AATCTGAC the value was 0.17 ± 0.00849 E-score.
For CCCACTCC the value was 0.159 ± 0.0222 E-score; for ACTCCCTC, 0.156 ± 0.0128 E-score; for CACGTGCC, 0.225 ± 0.0142 E-score.
Regarding ACGGGGTC, the binding signal was found to be 0.214 ± 0.0134 E-score.
Then CCGGTATA, with 0.183 ± 0.0142 E-score.
For CTCCGACA the value was 0.175 ± 0.075 E-score; for ATGTGTAA, 0.225 ± 0.00674 E-score.
For GTGTGGAA the value was 0.193 ± 0.0214 E-score.
Take GTCGAGTA: the binding signal turned out to be 0.1983 ± 0.00156 E-score.
CACACCGC: the binding signal is 0.412 ± 0.0184 E-score.
Then CCACCTTC, with 0.19 ± 0.00382 E-score; and CACCTCGA, with 0.217 ± 0.0155 E-score; and ACGGTGCG, with 0.167 ± 0.0105 E-score.
Take CACCGTAC: the binding signal stood at 0.365 ± 0.0199 E-score.
For TATCGTCA the value was 0.211 ± 0.012 E-score.
For CAAGGGTA, the binding signal came out at 0.19 ± 0.0194 E-score.
As to GTATTCTA, the binding signal came out at 0.1741 ± 0.00132 E-score.
Then CACCGTTA, with 0.24 ± 0.0265 E-score; and CGCGGGTA, with 0.273 ± 0.00467 E-score.
For ATACACGA, the binding signal was determined as 0.38 ± 0.00658 E-score.
Consider ACCCCTGA, for which the binding signal was found to be 0.2405 ± 0.00201 E-score.
Then GCTAACCC, with 0.186 ± 0.00969 E-score; and GTACCTAC, with 0.152 ± 0.0312 E-score.
Then GGATCAGA, with 0.17 ± 0.0215 E-score.
For ATACCGCG the value was 0.238 ± 0.0151 E-score; for ATACCTCC, 0.231 ± 0.0309 E-score; for ACACCTAT, 0.448 ± 0.00643 E-score.
Take ACCCTTCA: the binding signal was 0.166 ± 0.0264 E-score.
Then ACGAGGGG, with 0.208 ± 0.0082 E-score; and ACCCGTGC, with 0.1616 ± 0.000424 E-score; and GACGTGTA, with 0.368 ± 0.0248 E-score.
Then AAATGGTG, with 0.289 ± 0.00359 E-score; and AAGGGTAT, with 0.262 ± 0.0281 E-score.
On to GTATCCAC, for which the binding signal is 0.287 ± 0.00341 E-score.
For ACTTACAC the value was 0.449 ± 0.0178 E-score; for CCACCGGA, 0.203 ± 0.037 E-score.
For GTAATCGA the value was 0.204 ± 0.015 E-score; for ACTCCCAG, 0.262 ± 0.038 E-score; for GATACCCC, 0.419 ± 0.00493 E-score.
Then ACGCGGGC, with 0.164 ± 0.0117 E-score.
In the case of CACGTGTA, the binding signal was found to be 0.4 ± 0.0127 E-score.
Then CGTACCCC, with 0.24 ± 0.0402 E-score; and ACACCTAA, with 0.4446 ± 0.00441 E-score.
With TCGCACCA, the binding signal stood at 0.177 ± 0.0487 E-score.
For AGTGTGTG the value was 0.197 ± 0.0254 E-score; for GTTTCACA, 0.161 ± 0.0356 E-score.
